# Among all 330,000 compounds or so, about 35 (0.01%) were called active. The list is a sample of the results. Unmarked numbers belong to inactive results.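 Rule for the calls: active = highest replicate inhibition of at least 50% and at least 75% of replicates reaching 50%; inconclusive = only one of the two criteria met; inactive = both criteria failed.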
# Molecular target: Cyclin-dependent kinase 5 (Homo sapiens) + Cyclin-dependent kinase 5 activator 1 (Homo sapiens) (UniProt Q00535+Q15078)
# Test: CDK5/p35 phosphotransfer blockade – biochemical, single concentration, primary screen (AID 488839);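 note: plate controls were DMSO neutral control for no effect and GW8510 at 10 µM for full effect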
# Conditions: Recombinant CDK5/p35, ADP-Glo luminescence, 60 min; at 10 µM; hits give high values
# Chain of Cyclin-dependent kinase 5 (Homo sapiens) + Cyclin-dependent kinase 5 activator 1 (Homo sapiens) (Q00535 whole entry, looked up): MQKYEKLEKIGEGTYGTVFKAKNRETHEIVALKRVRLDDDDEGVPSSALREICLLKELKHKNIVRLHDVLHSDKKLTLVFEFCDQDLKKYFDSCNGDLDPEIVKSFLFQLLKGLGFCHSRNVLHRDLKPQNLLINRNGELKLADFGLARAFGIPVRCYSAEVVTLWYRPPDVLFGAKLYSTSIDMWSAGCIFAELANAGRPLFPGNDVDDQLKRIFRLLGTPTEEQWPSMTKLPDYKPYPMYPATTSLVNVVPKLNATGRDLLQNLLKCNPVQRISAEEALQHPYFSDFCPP
# Chain of Cyclin-dependent kinase 5 (Homo sapiens) + Cyclin-dependent kinase 5 activator 1 (Homo sapiens) (Q15078 whole entry, looked up): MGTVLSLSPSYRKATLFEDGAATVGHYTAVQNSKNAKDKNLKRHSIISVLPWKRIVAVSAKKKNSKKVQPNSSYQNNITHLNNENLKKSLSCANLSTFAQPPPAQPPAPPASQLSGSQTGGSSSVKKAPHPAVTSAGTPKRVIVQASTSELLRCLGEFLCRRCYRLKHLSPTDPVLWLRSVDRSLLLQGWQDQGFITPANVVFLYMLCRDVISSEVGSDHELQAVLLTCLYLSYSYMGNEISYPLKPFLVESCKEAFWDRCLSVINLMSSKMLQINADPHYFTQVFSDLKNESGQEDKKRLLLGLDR
row,SMILES,inhibition [%]
1,CN(C)C1=NC[C@H](Cc2ccccc2)N1CCc1ccc(F)cc1,0.95
2,O=S(=O)(/N=C(/Nc1ccccc1)c1ccccc1)c1cccs1,0.387
3,OCc1nc(CO)n(Cc2ccccc2)n1,-0.111
4,COc1ccc(CCNC(=O)C(=O)NCC2OCCN2S(=O)(=O)c2ccc(OC)c(C)c2)cc1 (stereo not given),1.39
5,O=C(OCC(=O)N1CCCC1)c1ccc(Cl)nc1,1.02
6,CCCCC(=O)Nc1nnc(S(=O)(=O)N(C)Cc2ccco2)s1,1.6
7,CCn1cc(CN2CCCC(CNS(=O)(=O)Cc3ccccc3)C2)cn1 (stereo not given),0.0333
8,CCc1[nH]nc(C(=O)N2CCCC(CNS(=O)(=O)c3cccs3)C2)c1C (stereo not given),0.235
9,CCN1C(=O)CS/C1=N\c1nccs1,0.817
10,O=C(c1cccs1)C1C(c2ccc(Br)cc2)NC(=S)NC1(O)C(F)(F)F (stereo not given),1.75
11,CCc1ccc(-c2cc(C(=O)NN3CCN(C)CC3)c3ccccc3n2)cc1,2.52
12,Cc1oc(C(N)=O)cc1COc1ccc(C(N)=O)cc1,1.55
13,O=C(CNCc1ccc(F)cc1)Nc1ccccc1-c1ccccc1,0.549
14,S=C(NCC1CCCO1)N1CCN(c2ccc(Cl)c(Cl)c2)CC1 (stereo not given),-0.238
15,COc1ccc(-c2nc3n(c2Br)CCC3)cc1,1.75
16,O=C(Nc1cccc(Cl)c1)Nc1ccccc1NS(=O)(=O)c1cccs1,-1.4
17,COc1ccccc1CNC(=O)COC(=O)c1cccs1,0.781
18,COC(C[C@@H](O)C[C@@H](O)[C@H](C)OCc1ccccc1)OC,-0.836
19,N#Cc1ccccc1Sc1ccccc1C(=O)OCC(=O)NC1CCCCC1,-1.96
20,O=C(CN(C(=O)c1nsc(Cl)c1Cl)c1cccc(F)c1)NC1CCCC1,0.211
21,NC1=NC(=O)C2(COC(c3ccccc3Cl)OC2)S1 (stereo not given),0.407
22,Cn1c(=O)c([N+](=O)[O-])c(Oc2ccccc2)c2ccccc21,3.54

row,SMILES,inhibition [%]
1,COc1cc(CNCc2cccs2)cc(Br)c1OC,-3.09
2,O=S1(=O)CSCS(=O)(=O)C1,-3.39
3,Cc1nn(C)c(C)c1C(C)NC(=O)c1ccc(OC2CCN(Cc3ccccn3)CC2)cc1 (stereo not given),-0.745
4,Cc1cccc(N(Cc2ccccc2)C(=O)c2cc(S(=O)(=O)N3CCOCC3)ccc2F)c1,-2.98
5,CCCCNC(=O)N(O)C1N(/N=C/c2ccc(N(C)C)cc2)C(=S)SC1(C)C (stereo not given),-0.992
6,Cc1ccc(-c2csc(N(Cc3ccco3)C(=O)c3cccs3)n2)cc1,0.457
7,c1cc(-n2cnnn2)ccc1NC1=NCCC1,-1.51
8,CCc1ccccc1N(CC(=O)N1CCN(c2ccccc2F)CC1)S(C)(=O)=O,0.372
9,O=C(CCn1c(=S)[nH]c2cc3c(cc2c1=O)OCO3)NCc1ccc(Cl)cc1,1.02
10,Cc1cccc(C)c1NC1=NC(=S)N(c2ccc(N(C)C)cc2)C1(C)C,-0.0411
11,COC(=O)c1sc(C(F)(F)F)c(-c2ccccc2)c1S(=O)(=O)N(C)C,-0.853
12,CCOC(=O)c1nc(-c2ccc3c(c2)OCO3)[nH]c1C,-1.03
13,CC(=O)NC(CC(=O)Nc1nc(-c2ccccc2)c(C(C)=O)s1)c1ccccc1 (stereo not given),0.222
14,CON(C)S(=O)(=O)c1ccc2c(c1)NC(=O)C1CCCN21 (stereo not given),-2.05
15,Cc1ccc(OCCCCc2c(C)n[nH]c2C)cc1,0.0918
16,COC(=O)c1cc(S(=O)(=O)Nc2ccc(C)c(F)c2)c[nH]1,1.29
17,O=c1cc(Cl)c2ccccc2n1-c1ccccc1,-0.318
18,COc1ccc(C(=O)N2CCN(c3ccc(C(C)=O)cc3F)CC2)cc1S(=O)(=O)NC1CC1,0.384
19,COc1ccc(C(C)NC(=S)NC2CCCCC2)cc1OC (stereo not given),-2.83
20,CCOc1ccccc1NC(=O)COc1ccc(S(=O)(=O)N2CCCC2)cc1,-0.338
21,COc1ccc(CCNC(=O)CCc2cn(C)c3ccccc23)c(OC)c1,1.21
22,COc1ccc(-c2nc(CN3CCN(c4ncccn4)CC3)c(C)o2)cc1C,0.124

row,SMILES,inhibition [%]
1,COc1ccc(S(=O)(=O)N(CCCN2CCCC2=O)Cc2cc3c(C)ccc(C)c3[nH]c2=O)cc1,-2.49
2,CCCCN(CC(=O)Nc1cccc(S(=O)(=O)N2CCCC2)c1)Cc1nc2ccccc2c(=O)[nH]1,0.255
3,C=CCn1c(-c2ccccc2OCC)n[nH]c1=S,-0.312
4,Cc1ccc(NC2CCCN(C(=O)CCc3cn[nH]c3)C2)cc1C (stereo not given),0.302
5,CCCNC(=O)NCc1ccc(N2CCCC2=O)cc1,-1.59
6,Cc1nn(-c2ccccc2)c(CC(C)(C)C(=O)O)c1C(=O)O,0.362
7,O=C1c2ccccc2C(O)N1Cc1ccccc1Cl (stereo not given),-1.45
8,Cc1cccc(-n2c(SCC(=O)Nc3cccc(S(=O)(=O)NC4=NCCCCC4)c3)nc3ccccc3c2=O)c1C,0.0416
9,CN(C(=O)CC1C(=O)NCCN1Cc1ccc2ccccc2c1)C1CCOCC1 (stereo not given),0.878
10,COc1ccc(C(C)NC(=O)C2CCCC2)cc1 (stereo not given),-1.29
11,O=C(NCCc1nnc2ccc(SCC(=O)N3CCOCC3)nn12)c1ccccc1,-3.67
12,CCOC(=O)c1cnc2ccc(F)cc2c1Nc1ccc2c(c1)OCCO2,-0.0856
13,Cc1ccc(NS(=O)(=O)c2c(C)[nH]c(=O)[nH]c2=O)cc1C,-1.59
14,CC1CCCCC1NCC(=O)Nc1ccccc1C(=O)Nc1ccccc1 (stereo not given),-1.88
15,COCCn1c(SC(C)C(=O)NC2CC2)nnc1-c1cccc(C)c1 (stereo not given),-7.75
16,COCC(C)n1c(C)cc(C(=O)COc2ccc(C)nc2[N+](=O)[O-])c1C (stereo not given),1.15
17,Cc1nnc(SC(C(=O)c2ccccc2)c2ccccc2)[nH]c1=O (stereo not given),0.641
18,COc1cccc(CN2C(=O)CCC2(C)C(=O)NC2CCCCCC2)c1 (stereo not given),1.09
19,COc1cccc2c1OCC(C(=O)NCc1ccc(Cl)cc1Cl)=C2,-2.22
20,COc1ccc(CCNC(=O)CCC(=O)NC2CCCCC2)cc1OC,1.39
21,CC(=O)Nc1ccc(NC(=O)C(C)OC(=O)C2CC(=O)N(CCc3ccccc3)C2)cc1 (stereo not given),-2.5
22,CC1(C)CC(=O)C(C2=NC(C)(C)Cc3ccccc32)=C(O)C1,0.357

row,SMILES,inhibition [%]
1,COc1ccc(-n2nc3c(c2NC(=O)c2ccc(N4C(=O)CCC4=O)cc2)CSC3)cc1,2.36
2,Brc1ccc(-c2n(-c3ccccn3)c3ccccc3[n+]2-c2ccccn2)cc1,3.32
3,C=CCNC(=S)NNc1ncnc2sc3c(c12)CC(C)(C)OC3,-1.36
4,Cc1ccc(S(=O)(=O)N2C3C=CC(C3)C2C(=O)O)cc1 (stereo not given),-7.35
5,O=C(Cn1cnc2c(OCc3ccccc3)ncnc21)NCCCn1ccnc1,1.18
6,CC(C)c1ccc(Nc2nnc(SCC(=O)c3nnc(-c4ccccc4)o3)s2)cc1,1.49
7,Cc1cc(C(C)(C)C)cc(S(=O)(=O)Nc2ccc(C(=O)O)cc2)c1C,0.418
8,Cc1ccc(SCC2=NNC(=O)C2)cc1,0.0205
9,CC(C)C(NC(=O)c1c(F)cccc1F)C(=O)NCc1ccncc1 (stereo not given),-1.58
10,Cc1ccc(N(C(=O)c2ccc(S(=O)(=O)N(C)C)cc2)C2C=CS(=O)(=O)C2)cc1 (stereo not given),1.14
11,COc1ccc(Cl)cc1NC(=O)CN(C)Cc1ccc(OC)c(OC)c1,-3.62
12,CCOC(=O)N1CCC(NC(=O)Cn2cc3c(n2)CCCCC3)CC1,3.25
13,CCCc1nc2oc3c(=O)[nH]cnc3c2c2c1COC(C)(C)C2,-0.359
14,CCOC(=O)c1c(NC(C)=O)sc2c(O)c(Br)ccc12,-0.579
15,Cc1ccc(C)c(NC(=O)COC(=O)CSc2ccccc2)c1,-0.511
16,CCc1cc2c(=O)c(-c3nc4ccccc4n3C)c(CCCC(=O)O)oc2cc1OC(=O)C(C)(C)C,-1.94
17,O=C(CN1CCOCC1)Nc1c2c(nc3c1CCC3)CCC2,-2.33
18,O=C(COC(=O)CNC(=O)C1CCCCC1)NCc1ccccc1,1.54
19,CCCCc1nc(SCC(=O)Nc2nnc(C(C)C)s2)n[nH]1,-0.0356

# Reference: PubChem BioAssay AID488839 (Broad Institute, 2010)
